The values that follow come from PubChem BioAssay AID1726 (National Center for Advancing Translational Sciences (NCATS), 2009).

Molecules are shown by their SMILES. Records with an inconclusive call do not appear. Activity calls are given as the source filed them. The call rests on the fitted dose curve; in most records, active means well fitted curve in the direction sought with a large enough effect; inconclusive means small, poorly fitted or top-dose-only effect, or effect the other way, or another doubt; inactive means no such curve, though single readings can be large or run the other way.

The target of this assay is Epidermal growth factor receptor (Homo sapiens) (UniProt P00533). Put plainly: Assay for Inhibitors of the ERK Signaling Pathway using a Homogeneous Screening Assay: EGFR T790M/L858R Kinase Inhibition. From the text: qHTS Assay for Inhibitors of the ERK Signaling Pathway using a Homogeneous Screening Assay
Chain of Epidermal growth factor receptor (Homo sapiens) (P00533 whole entry T790M/L858R, looked up): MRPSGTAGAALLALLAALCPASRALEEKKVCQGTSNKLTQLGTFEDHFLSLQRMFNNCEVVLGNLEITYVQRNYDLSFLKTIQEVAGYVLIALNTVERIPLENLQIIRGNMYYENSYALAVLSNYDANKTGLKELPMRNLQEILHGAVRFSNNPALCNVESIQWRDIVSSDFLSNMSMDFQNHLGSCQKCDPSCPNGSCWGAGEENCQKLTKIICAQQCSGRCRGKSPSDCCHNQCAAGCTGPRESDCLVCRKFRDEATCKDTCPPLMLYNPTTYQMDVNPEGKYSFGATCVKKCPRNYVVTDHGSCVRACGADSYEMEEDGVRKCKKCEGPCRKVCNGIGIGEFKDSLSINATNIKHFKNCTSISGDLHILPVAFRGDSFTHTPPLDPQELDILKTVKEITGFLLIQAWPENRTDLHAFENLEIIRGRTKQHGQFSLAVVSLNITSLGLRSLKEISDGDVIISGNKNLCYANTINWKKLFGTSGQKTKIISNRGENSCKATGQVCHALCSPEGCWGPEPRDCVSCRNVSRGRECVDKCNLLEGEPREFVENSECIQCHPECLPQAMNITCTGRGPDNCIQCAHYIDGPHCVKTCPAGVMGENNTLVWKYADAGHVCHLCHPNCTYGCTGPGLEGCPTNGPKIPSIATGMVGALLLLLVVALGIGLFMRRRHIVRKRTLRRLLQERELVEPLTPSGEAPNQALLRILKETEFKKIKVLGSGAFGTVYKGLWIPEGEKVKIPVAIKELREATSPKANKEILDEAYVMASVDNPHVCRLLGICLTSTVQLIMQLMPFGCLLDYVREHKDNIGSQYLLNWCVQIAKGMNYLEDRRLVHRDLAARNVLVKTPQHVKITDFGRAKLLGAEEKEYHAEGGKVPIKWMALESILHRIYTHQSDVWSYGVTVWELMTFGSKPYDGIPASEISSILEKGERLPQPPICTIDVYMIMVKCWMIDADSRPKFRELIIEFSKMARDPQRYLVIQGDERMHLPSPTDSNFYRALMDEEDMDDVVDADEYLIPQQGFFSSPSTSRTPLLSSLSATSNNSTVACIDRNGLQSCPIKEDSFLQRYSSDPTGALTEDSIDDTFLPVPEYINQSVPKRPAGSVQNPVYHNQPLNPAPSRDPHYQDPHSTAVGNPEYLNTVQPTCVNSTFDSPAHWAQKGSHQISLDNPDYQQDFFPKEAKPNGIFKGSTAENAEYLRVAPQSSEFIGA
NIH Chemical Genomics Center [NCGC]
NIH Molecular Libraries Screening Centers Network [MLSCN]
Assay Submitter (PI): Dr. Wei Zheng, NCGC/NIH
The Ras/extracellular-signal-regulated kinase (ERK) mitogen activated protein (MAP) kinase signaling pathway (ERK1/2 cascade) plays is a key role in transmitting signals from the cell surface to the nucleus (Nishida and Gotoh 1993; Chang and Karin, 2001). The cascade is initiated by the small G-protein Ras, which recruits Raf […], where activation occurs. Alternatively, this pathway can be activated by elevating intracellular cAMP.
Activation of the ERK pathway is essential in increased cell division and cell survival. Sustained and constitutive activation of the ERK pathway, however, has been linked to uncontrolled cell proliferation, increased cell survival, and tumor progression. Thus, the ERK has been as an attractive target for cancer chemotherapy in the past few years (Sebolt-Leopold and Herrera, 2004). […]
The HTRF kinase assay (components supplied as kit by Cisbio) was chosen for the EGFR and EGFR mutant enzyme assays that applied the time resolved fluorescence resonance energy transfer (TR-FRET) principle. […]

In the case of `CN1CCN(c2cccc3c2C(=O)c2ccccc2C3=O)CC1`, the result was inactive.

Consider `Cc1nc2c(=O)n(C)c(=O)nc-2n(C)n1`, for which the compound was called inactive.
